The whole screen tested about 13,000 compounds, of which about 3,200 (25%) showed an effect of 50% or more. The list shows a part of the results.
Test system: P. falciparum stage V gametocytes
Set-up: BacTiter-Glo ATP luminescence viability of purified stage V gametocytes in 384-well plates, per cent inhibition versus DMSO
Conditions: 48 h, 5 µM; inhibitor

Point of comparison: `O=C(NCc1ccccc1)Nc1cccc(-c2cccc(-c3nc4ccc(C(F)(F)F)cc4[nH]3)c2)c1` [TCMDC-133161], “% Inhibition” value -23.46%. Against it:
- CC1(C)N=C(N)N=C(N)N1OCCCOc1cccc(C(=O)O)c1 [TCMDC-124025] — higher, 22.26%
- O=C(Nc1ccc(-c2cccc(-c3nc4ccccc4[nH]3)c2)cc1)Nc1ccc2c(c1)OCO2 [TCMDC-133168] — higher, -6.536%
- Cc1[nH]c(C)c(-c2ccc(OCc3cc(F)cc(F)c3)nc2)c(=O)c1Br [TCMDC-135683] — higher, 58.89%
- Cc1[nH]c(C)c(-c2ccc(OCc3ccc(F)cc3)nc2)c(=O)c1Br [TCMDC-135657] — higher, 60.6%
- Cc1[nH]c(C)c(-c2ccc(OCc3ccc(OC(F)(F)F)cc3)nc2)c(=O)c1Br [TCMDC-135254] — higher, 45.17%
- Cc1[nH]c(C)c(-c2ccc(OCc3cc(F)cc(F)c3)nc2)c(=O)c1Cl [TCMDC-135676] — higher, 67.03%
- CCNc1cc(C(=O)N[C@@H](Cc2ccc(Cl)cc2)[C@H](O)CNC2CCCCC2)cc(N2CCCCS2(=O)=O)c1 [TCMDC-135201] — higher, 29.54%
- N#Cc1ccc(NC(=Nc2ccccc2Br)N(C2CCCCC2)C2CCCCC2)c(O)c1 [TCMDC-140131] — lower, -34.98%
- FC(F)(F)CNc1nc(Nc2ccc3ncccc3c2)nc2[nH]ccc12 [TCMDC-132120] — higher, 26.12%
- C=C[C@H]1CN2CC[C@H]1C[C@H]2[C@H](O)c1ccnc2ccccc12 [TCMDC-123934] — higher, 4.056%
- CN(C)c1cccc(CN2CC=C(c3c[nH]c4ccc(Cl)cc34)CC2)c1 [TCMDC-138946] — higher, 8.82%
- CN(C)S(=O)(=O)c1cc(-c2ccc3nccc(-c4cccc(S(N)(=O)=O)c4)c3c2)cnc1N [TCMDC-134230] — higher, 96.42%
- NS(=O)(=O)Cc1cccc(-c2ccnc3ccc(-c4cccc(S(N)(=O)=O)c4)cc23)c1 [TCMDC-134159] — higher, 58.63%
- NS(=O)(=O)c1cccc(-c2ccc3c(=O)[nH]cnc3c2)c1 [TCMDC-136756] — higher, 63.64%
- NS(=O)(=O)c1cccc(Br)c1 [TCMDC-123819] — higher, -1.825%
- COc1ccc(-c2ccc3c(-c4cccc(S(C)(=O)=O)c4)cnc(N)c3c2)cc1 [TCMDC-134494] — higher, 3.475%
- CS(=O)(=O)c1cccc(-c2cnc(N)c3cc(-c4ccc(F)cc4)ccc23)c1 [TCMDC-134492] — higher, 11.87%
- CS(=O)(=O)c1cccc(-c2cnc(N)c3cc(-c4cccc(F)c4)ccc23)c1 [TCMDC-134493] — higher, 8.942%
- Nc1ncnc2cc(-c3cccc(S(N)(=O)=O)c3)sc12 [TCMDC-135294] — higher, -17.5%
- COc1cccc(-c2ccc3c(-c4cccc(S(C)(=O)=O)c4)cnc(N)c3c2)c1 [TCMDC-134495] — higher, 30.55%
- NS(=O)(=O)c1cccc(-c2ccc3nccc(-c4cccc(S(N)(=O)=O)c4)c3c2)c1 [TCMDC-138902] — higher, 75.33%
- CS(=O)(=O)c1cccc(-c2cnc(N)c3cc(-c4ccc5c(c4)OCO5)ccc23)c1 [TCMDC-134515] — higher, -1.728%
- COc1cc(Nc2nccc(N3CCC(NC(=O)Nc4cc(C)ccc4C)C3)n2)cc(OC)c1OC (stereo not shown) [TCMDC-133626] — lower, -44.43%
- Cc1cc(-c2ccc(Cl)cc2)c2c(N)c(C(=O)Nc3ccc(F)cc3)sc2n1 [TCMDC-124117] — higher, 40.98%
- CN(C)C(CNC(=O)c1cc(-c2ccncc2)c(-c2ccc(NC(=O)Nc3cccc(F)c3)cc2)o1)c1ccccc1 (stereo not shown) [TCMDC-135782] — higher, 6.274%
- CC(C)(C)c1ccc(-c2ccccc2CNC(=O)c2cccc(O)c2)cc1 [TCMDC-136181] — higher, 21.07%
- Cc1cc(CN2CCC(N3CC(c4ccccc4)(c4ccccc4)OCC3=O)C2)ccc1O (stereo not shown) [TCMDC-136340] — higher, -6.883%
- CN1CCCN(Cc2ccc(-c3cccc(NC(=O)c4ccc(C#N)cc4)c3)cc2)CC1 [TCMDC-132637] — higher, 9.146%
- Cc1cc(-c2cnc(N)c(-c3ccc(N4CCN(C)CC4)nc3)c2)cc(C)c1O [TCMDC-133346] — lower, -63.65%
- CN(Cc1ccccc1)C1CCCN(c2cc(NC(=O)c3cccs3)ccn2)C1 (stereo not shown) [TCMDC-135007] — lower, -39.99%
- CC(C)c1cc2c(cc1O)C(Cc1ccccc1Cl)N(C)CC2 (stereo not shown) [TCMDC-137322] — lower, -86.96%
- COCCn1c(SC(C)C(=O)Nc2cc(C(F)(F)F)ccc2Cl)nc2ccccc2c1=O (stereo not shown) [TCMDC-125030] — higher, 60.86%
- COCC(C)n1c(SCC(=O)Nc2cc(C(F)(F)F)ccc2Cl)nc2ccccc2c1=O (stereo not shown) [TCMDC-125436] — higher, 2.32%
- CCn1c(SCC(=O)Nc2cc(C(F)(F)F)ccc2Cl)nc2ccccc2c1=O [TCMDC-125426] — higher, 3.057%
- COc1ccc(N(C)Cc2cnc3nc(N)nc(N)c3n2)cc1 [TCMDC-137682] — higher, 5.189%
- COC(=O)C(C)(C)c1ccc(CC(C)NCC(O)c2cccc(C(F)(F)F)c2)cc1 (stereo not shown) [TCMDC-131482] — higher, 7.113%
- Oc1ccc(Cl)cc1Nc1nc(C(F)(F)F)nc2ccccc12 [TCMDC-125147] — lower, -61.42%
- N#Cc1cccc(CN(Cc2ccc(Cl)c(Cl)c2)S(=O)(=O)c2cccc([N+](=O)[O-])c2)c1 [TCMDC-141594] — higher, 51.09%
- O=C(Nc1cccc([N+](=O)[O-])c1)N(Cc1ccc(Cl)c(Cl)c1)C1CCNCC1 [TCMDC-141400] — higher, 39.3%
- O=[N+]([O-])c1cccc(CNCC2CCN(Cc3ccc(Cl)c(Cl)c3)CC2)c1 [TCMDC-141206] — higher, 3.652%
- Cc1cccc2sc(N(CCCn3ccnc3)C(=O)C=Cc3cccs3)nc12 [TCMDC-124929] — higher, 30.83%
- Cc1c(C(=O)N2CCc3cc4nccc(N5CCN6CCC[C@H]6C5)c4cc32)cnn1-c1ccc(C#N)cc1 [TCMDC-141315] — higher, 14.04%
- CCCCNCc1ccc(-c2nc(CN(Cc3ccc(Cl)c(Cl)c3)C(=O)CN(C)C)cs2)cc1 [TCMDC-141703] — higher, 68.39%
- CCCCOc1ccccc1C(=O)NCc1csc(-c2ccccc2)n1 [TCMDC-124914] — higher, 34.72%
- CN(C)CC(=O)N(Cc1ccc(Cl)c(Cl)c1)Cc1csc(-c2ccc(CNCc3ccccc3)cc2)n1 [TCMDC-141814] — higher, 21.62%
- CCCCNCc1ccc(-c2nc(CN(Cc3ccc(Cl)c(Cl)c3)S(=O)(=O)c3ccc(NC(C)=O)cc3)cs2)cc1 [TCMDC-141597] — higher, 93.87%
- CC(=O)Nc1ccc(CNC2Cc3ccc(-c4ccc(Cl)c(Cl)c4)cc3C2)cc1 (stereo not shown) [TCMDC-133070] — higher, 12.53%
- CCN(CC)S(=O)(=O)c1ccc(Cl)c(C(=O)Nc2ccc3nc(C)sc3c2)c1 [TCMDC-124376] — higher, 33.54%
